The values that follow come from PubChem BioAssay.

Calls of active or inactive are those of the source.

One assay concerns the target Albumin (Bos taurus) (UniProt P02769). In words: bovine serum albumin binders on microarray, profiling panel, artefact control for SMM control protein annotation, biochemical, small-molecule microarray, Alexa647 label, 635/667 nm fluorescence (AID 1118).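 Further: score merges 667 nm emission intensity and signal-to-noise per printed compound spot.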 The conditions noted are these: BSA-A647 binding, fluorescence 635 nm, higher = more signal.
Assay [1] is described as follows: small-molecule microarray binders of probe aXIP, primary screen, biochemical, NeuroSMM set, 635/667 nm fluorescence (AID 1119).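 Further: probe is the protein aXip251-270 applied at 1 µg/mL to compound-printed slides; binding of probe to printed compounds measured as 667 nm fluorescence plus signal to noise.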 The conditions noted are these: higher = more signal, called active from +8 up or from −8 down.
Assay [2] is described as follows: small-molecule binders of probe aNOTCH3, primary screen, biochemical, small-molecule microarray, 635/667 nm fluorescence (AID 1120).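 Further: probe is a biotin-tagged antibody raised against NOTCH3 rather than NOTCH3 protein; score merges spot fluorescence near 667 nm with spot signal to noise.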 The conditions noted are these: higher = more signal.
Assay [3] can be described thus: small-molecule binders of probe aNOTCH2, primary screen, biochemical, small-molecule microarray, 635/667 nm fluorescence (AID 1121).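 Further: score merges feature fluorescence read at 667 nm with its signal to noise.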 The conditions noted are these: higher = more signal.
Assay [4] concerns the target Carbonic anhydrase 2 (Homo sapiens) (UniProt P00918). In words: CAII small-molecule binders, profiling panel, biochemical, small-molecule microarray, Alexa647-labelled CAII (AID 1122). The conditions noted are these: CAII-A647 binding fluorescence, higher = more signal.
Assay [5] is described as follows: COS7 lysate on small-molecule microarray, probe aHis, 635 nm (AID 1123).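 Further: z-score combines 667nm fluorescence intensity with signal-to-noise per printed compound spot.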 The conditions noted are these: COS7 cell lysate, fluorescence, higher = more signal.
A short description of assay [6]: compound binding in COS7 lysate, probe aLAP1, primary screen, cell lysate, small-molecule microarray (AID 1124).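 Further: lysate comes from COS7 cells expressing LAP1 and is applied at 0.3 µg/mL; score merges spot fluorescence near 667 nm with signal-to-noise over triplicate slides.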 The conditions noted are these: probe aLAP1, fluorescence, higher = more signal.
The next assay relates to Sam68 (KHDRBS1). In words: Sam68 small-molecule binders, primary screen, biochemical, small-molecule microarray, 635 nm fluorescence (AID 1125).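 Further: score merges 667 nm channel intensity with signal to noise over triplicate slides.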 The conditions noted are these: small-molecule microarray binding, higher = more signal.
Assay [7] relates to Chordin-like protein 2 (CHRDL2). In words: CHRDL2 small-molecule binders, primary screen, biochemical, small-molecule microarray, 635 nm fluorescence (AID 1126).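 Further: printed compound slides probed with Chrdl2 protein at 4 µg/mL for 1 h at 4 C; score merges 667 nm emission intensity with signal to noise over three replicate slides.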 The conditions noted are these: small-molecule microarray binding, fluorescence 635 nm; higher = more signal.
Assay [8] has as its target Concanavalin-A (Canavalia ensiformis) (UniProt P02866). In words: ConA small-molecule binders, primary screen, artefact control for SMM control protein annotation, biochemical, small-molecule microarray, Alexa647 label, 635 nm (AID 1127).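 Further: z combines 667 nm emission intensity with signal-to-noise across three replicate slides.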 The conditions noted are these: ConA-A647 binding fluorescence, higher = more signal.
Assay [9] in a line: anti-His antibody binders, primary screen, artefact control for SMM control protein annotation, biochemical, small-molecule microarray, 635 nm fluorescence (AID 1128).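 Further: score merges feature fluorescence with signal-to-noise for each printed compound spot.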 The conditions noted are these: anti-His Alexa647 antibody binding, higher = more signal.
For assay [10], the system named is Human papillomavirus type 1a E7 protein (residues 1-88). In words: HPV1a E7 small-molecule binders, primary screen, biochemical, small-molecule microarray, residues 1-88, 635 nm (AID 1129). The conditions noted are these: small-molecule microarray binding, fluorescence 635 nm; higher = more signal.
In assay [11] the target is Focal adhesion kinase 1 (Homo sapiens) (UniProt Q05397). In words: small-molecule microarray binders of FAK, primary screen, biochemical, 635/667 nm fluorescence, BSA, DTT (AID 1130).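 Further: composite of spot emission at 667 nm and signal to noise over triplicate slides.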 The conditions noted are these: PTK2 binding, 635 nm fluorescence, higher = more signal.
Assay [12] deals with Fibrinogen (Alexa647-labelled). In words: fibrinogen binders on compound microarrays, profiling panel, artefact control for SMM control-protein annotation, biochemical, small-molecule microarray, 635/667 nm fluorescence (AID 1131).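 Further: z-score merges 667 nm fluorescence with per-spot signal-to-noise over triplicate slides.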 The conditions noted are these: fibrinogen-A647 binding fluorescence, higher = more signal.
Assay [13] has as its target Follistatin (Homo sapiens) (UniProt P19883). In words: follistatin binders on small-molecule microarrays, primary screen, biochemical, small-molecule microarray, 635/667 nm fluorescence (AID 1132). The conditions noted are these: FST binding, 635 nm fluorescence, higher = more signal.
Assay [14] concerns the target Fibroblast growth factor 2 (Homo sapiens) (UniProt P09038). In words: FGF2 binders on small-molecule microarrays, primary screen, biochemical, small-molecule microarray, 635/667 nm fluorescence (AID 1133). The conditions noted are these: small-molecule microarray binding, FGF2, fluorescence 635/667; higher = more signal.
The nature of assay [15]: mitochondrial membrane potential change in A549 cells, profiling panel, cell-based, JC-1 fluorescence, basal, 24 h, 100 nL (AID 1138).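 Further: A549 lung adenocarcinoma cells under basal conditions with no added stimulus; test concentration not given here.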 The conditions noted are these: higher = more signal.
In the next assay the test system is Lefty1. In words: Lefty1 binders on small-molecule microarrays, primary screen, biochemical, small-molecule microarray, 635/667 nm fluorescence (AID 1139). The conditions noted are these: small-molecule microarray binding, fluorescence 635/667; higher = more signal.
The test system of assay [16] is wheat germ agglutinin (Triticum aestivum), Alexa647-labelled. In words: wheat germ agglutinin binders on compound microarrays, profiling panel, artefact control for SMM control-protein annotation, biochemical, small-molecule microarray, 635/667 nm fluorescence (AID 1140).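 Further: score merges 667 nm feature emission with signal to noise over triplicate slides.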 The conditions noted are these: WGA-A647 binding, 635 nm fluorescence, higher = more signal.
For assay [17], the target named is Luciferin 4-monooxygenase (Photinus pyralis) (UniProt P08659). In words: firefly luciferase enzyme inhibitors, primary screen, biochemical, luminescence, purified enzyme, 2006 set (AID 1141).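 Further: cell-free assay with purified firefly luciferase at 100 ng per well in PBS; test concentration not given here.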 The conditions noted are these: SteadyGlo luminescence, 30 min, higher = more signal, called active from +8 up or from −8 down.
Sequence of Luciferin 4-monooxygenase (Photinus pyralis) (P08659 whole entry, looked up): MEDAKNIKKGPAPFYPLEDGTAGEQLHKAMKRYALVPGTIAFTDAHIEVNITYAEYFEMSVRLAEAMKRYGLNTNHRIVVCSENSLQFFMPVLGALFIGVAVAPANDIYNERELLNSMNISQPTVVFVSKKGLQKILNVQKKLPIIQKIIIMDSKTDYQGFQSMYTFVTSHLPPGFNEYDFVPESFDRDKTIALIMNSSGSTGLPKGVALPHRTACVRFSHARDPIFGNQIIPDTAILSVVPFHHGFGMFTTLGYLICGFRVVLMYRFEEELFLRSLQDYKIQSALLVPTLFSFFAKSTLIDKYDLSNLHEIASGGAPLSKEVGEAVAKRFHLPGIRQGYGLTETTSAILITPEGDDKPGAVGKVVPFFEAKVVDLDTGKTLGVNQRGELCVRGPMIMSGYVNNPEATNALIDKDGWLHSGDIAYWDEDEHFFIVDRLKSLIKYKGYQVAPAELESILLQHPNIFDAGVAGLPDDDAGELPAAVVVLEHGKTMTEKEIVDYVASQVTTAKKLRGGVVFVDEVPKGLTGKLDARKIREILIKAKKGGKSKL

Sequence of Follistatin (Homo sapiens) (P19883 whole entry, looked up): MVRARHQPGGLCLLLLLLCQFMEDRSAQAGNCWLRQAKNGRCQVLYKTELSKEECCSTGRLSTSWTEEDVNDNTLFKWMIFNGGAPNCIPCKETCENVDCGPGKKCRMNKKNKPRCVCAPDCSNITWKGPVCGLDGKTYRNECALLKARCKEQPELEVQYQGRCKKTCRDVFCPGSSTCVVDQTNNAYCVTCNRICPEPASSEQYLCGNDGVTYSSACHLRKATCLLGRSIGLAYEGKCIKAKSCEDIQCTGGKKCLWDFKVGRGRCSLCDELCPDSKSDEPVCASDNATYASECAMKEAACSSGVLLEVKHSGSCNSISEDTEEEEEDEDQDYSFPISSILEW
Sequence of Albumin (Bos taurus) (P02769 whole entry, looked up): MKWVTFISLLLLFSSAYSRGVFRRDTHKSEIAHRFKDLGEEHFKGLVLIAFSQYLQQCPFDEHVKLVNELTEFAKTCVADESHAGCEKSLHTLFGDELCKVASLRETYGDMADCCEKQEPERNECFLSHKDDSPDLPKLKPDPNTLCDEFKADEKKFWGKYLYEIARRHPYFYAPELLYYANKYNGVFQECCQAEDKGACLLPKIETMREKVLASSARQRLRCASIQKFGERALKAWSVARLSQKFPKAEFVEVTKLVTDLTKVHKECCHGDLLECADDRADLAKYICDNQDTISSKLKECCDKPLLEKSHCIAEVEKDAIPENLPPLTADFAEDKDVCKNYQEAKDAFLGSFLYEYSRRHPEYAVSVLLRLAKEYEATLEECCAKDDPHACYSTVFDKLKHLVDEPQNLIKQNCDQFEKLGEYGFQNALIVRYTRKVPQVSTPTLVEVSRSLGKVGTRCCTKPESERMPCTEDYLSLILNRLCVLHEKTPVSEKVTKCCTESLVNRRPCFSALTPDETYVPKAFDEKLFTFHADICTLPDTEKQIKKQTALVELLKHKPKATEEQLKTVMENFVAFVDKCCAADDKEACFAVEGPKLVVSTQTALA
Sequence of Fibroblast growth factor 2 (Homo sapiens) (P09038 whole entry, looked up): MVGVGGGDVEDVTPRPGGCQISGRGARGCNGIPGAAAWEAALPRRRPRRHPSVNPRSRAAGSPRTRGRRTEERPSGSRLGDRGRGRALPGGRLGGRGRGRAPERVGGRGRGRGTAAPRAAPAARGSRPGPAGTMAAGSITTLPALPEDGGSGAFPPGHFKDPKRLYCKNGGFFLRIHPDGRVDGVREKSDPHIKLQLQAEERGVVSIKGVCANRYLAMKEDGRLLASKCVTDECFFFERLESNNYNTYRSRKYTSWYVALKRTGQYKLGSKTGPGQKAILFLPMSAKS
Sequence of Concanavalin-A (Canavalia ensiformis) (P02866 whole entry, looked up): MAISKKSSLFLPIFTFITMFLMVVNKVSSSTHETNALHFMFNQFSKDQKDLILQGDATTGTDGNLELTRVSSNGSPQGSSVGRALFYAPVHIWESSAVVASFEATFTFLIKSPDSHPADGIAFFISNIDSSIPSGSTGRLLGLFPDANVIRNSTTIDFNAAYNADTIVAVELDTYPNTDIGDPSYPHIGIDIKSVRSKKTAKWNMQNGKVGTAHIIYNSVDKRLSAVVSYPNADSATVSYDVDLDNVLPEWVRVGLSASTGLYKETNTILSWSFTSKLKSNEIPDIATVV
Sequence of Focal adhesion kinase 1 (Homo sapiens) (Q05397 whole entry, looked up): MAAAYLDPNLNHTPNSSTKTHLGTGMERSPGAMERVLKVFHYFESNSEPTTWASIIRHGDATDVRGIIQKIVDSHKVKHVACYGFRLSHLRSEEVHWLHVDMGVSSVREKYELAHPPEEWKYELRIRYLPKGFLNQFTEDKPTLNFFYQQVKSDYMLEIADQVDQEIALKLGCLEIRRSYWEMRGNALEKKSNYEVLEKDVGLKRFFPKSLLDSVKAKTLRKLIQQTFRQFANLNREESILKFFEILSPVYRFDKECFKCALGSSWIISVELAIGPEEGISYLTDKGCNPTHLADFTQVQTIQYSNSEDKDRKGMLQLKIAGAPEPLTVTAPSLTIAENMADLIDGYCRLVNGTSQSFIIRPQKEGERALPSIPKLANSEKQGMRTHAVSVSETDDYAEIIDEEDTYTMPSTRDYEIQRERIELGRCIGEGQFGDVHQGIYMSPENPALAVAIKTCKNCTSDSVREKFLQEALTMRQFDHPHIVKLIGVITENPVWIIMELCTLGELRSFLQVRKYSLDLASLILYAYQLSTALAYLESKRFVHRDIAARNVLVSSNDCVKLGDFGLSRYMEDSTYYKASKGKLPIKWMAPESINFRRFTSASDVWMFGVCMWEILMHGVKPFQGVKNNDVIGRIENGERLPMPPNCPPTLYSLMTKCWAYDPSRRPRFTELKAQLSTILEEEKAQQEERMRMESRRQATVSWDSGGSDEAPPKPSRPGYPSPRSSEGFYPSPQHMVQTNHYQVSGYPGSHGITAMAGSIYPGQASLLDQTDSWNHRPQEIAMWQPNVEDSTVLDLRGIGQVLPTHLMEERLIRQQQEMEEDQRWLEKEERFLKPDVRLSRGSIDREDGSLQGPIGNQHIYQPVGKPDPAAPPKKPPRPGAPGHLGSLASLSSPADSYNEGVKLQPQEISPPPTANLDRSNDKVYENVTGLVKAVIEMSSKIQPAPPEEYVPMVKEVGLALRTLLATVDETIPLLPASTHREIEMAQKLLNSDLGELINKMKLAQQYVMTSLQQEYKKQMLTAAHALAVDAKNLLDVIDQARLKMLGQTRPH

Take `COCCOC(=O)N1C(=O)[C@@]2(c3cc(C#CCCO)ccc31)[C@H](c1ccc(OCCO)cc1)N1[C@H](c3ccccc3)[C@H](c3ccccc3)OC(=O)[C@H]1[C@@H]2C(=O)NC[C@H](O)c1ccccc1`: the composite z-score with Albumin (Bos taurus) is -0.525; in assay [2], 0.272; in assay [3], -0.146; in assay [4], 0.484; in assay [5] it was 1.78; in [6], 0.54. Also, the composite z-score is 1.29 in the assay with Sam68 (KHDRBS1); 0.716 in assay [7]; 1.05 in assay [8]; 1.23 in [9]; 1.21 in [10]; 0.76 in [11]. Also, the composite z-score in assay [12] came out at 0.883; in assay [13], 1.39; in assay [14], 1.36; in the assay on Lefty1, 1.24; in assay [16], 0.728. Also, the composite Z-score in assay [1] is 0.463 (inactive). Moreover, the z-score in [15] was -1.15; in [17], -0.216 (inactive).
With `O=C1O[C@H](c2ccccc2)[C@H](c2ccccc2)N2[C@H]1[C@@H](C(=O)Nc1nc3ccccc3s1)[C@]1(C(=O)Nc3ccc(C#CC4=CCCCC4)cc31)[C@H]2c1ccccc1OCCO`, the composite z-score with Albumin (Bos taurus) is 0.581; in assay [2], 0.0452; in assay [3], -0.14; in [4], 0.23; in assay [5] it was 0.834; in [6], -0.189. In addition, the composite z-score amounted to 1.3 in the assay with Sam68 (KHDRBS1); 0.497 in assay [7]; 1 in assay [8]; 0.485 in [9]; 1.15 in [10]; 0.66 in [11]. For the same compound, the composite z-score in [12] is 0.797; in assay [13] it was 0.968; in [14], 1.2; in the assay with Lefty1, 0.966; in [16], -0.17. Besides, in [1], the composite Z-score is 0.329 (inactive). Further, the values for the z-score in assay [15] and in assay [17] were -2.27 and -1.01 (inactive), respectively.
Consider `CO[C@]12C=C(Br)[C@@H](C[C@@H]1c1ccccc1)[C@@]1(CO1)C2=O`, for which the composite z-score with Albumin (Bos taurus) was 0.139; in [2], 0.0773; in assay [3], -0.11; in [4], 0.143; in [5], -0.245; in assay [6] it was -0.0571. Also, the composite z-score in the assay on Sam68 (KHDRBS1) was 0.0999; in assay [7], 0.77; in assay [8], 0.0193; in assay [9] it was -0.22; in [10] it was -0.0095; in [11] it was -0.259. Further, the composite z-score in assay [12] was -0.0226; in assay [13], 0.931; in [14], 0.6; in the assay with Lefty1, 0.41; in assay [16] it was -0.297. For the same compound, the composite Z-score in [1] is -0.0467 (inactive). The z-score in [15] is 0.704; in [17] it was -0.876 (inactive).
On to `CCCC=C(CCC)[C@@H](NS(=O)(=O)c1ccc(C(F)(F)F)cc1)c1ccc(-c2ccccc2)cc1`, for which the composite z-score with Albumin (Bos taurus) is 0.822; in assay [2], 0.305; in assay [3] it was -0.0467; in assay [4], 0.279; in [5] it was 2.24; in [6], 0.348. The composite z-score is 1.21 in the assay on Sam68 (KHDRBS1); -0.386 in assay [7]; 0.882 in [8]; 0.826 in assay [9]; 1.23 in assay [10]; 0.998 in assay [11]. Further, the composite z-score in assay [12] was 0.694; in assay [13], 1.26; in [14], -0.0729; with Lefty1, 0.565; in assay [16] it was 1.2. Besides, the composite Z-score in assay [1] is -0.118 (inactive). For the same compound, the z-score in [15] is 1.89; in assay [17], 2.63 (inactive).
Turning to `CO[C@@H]1COC(=O)[C@H](COCc2ccccc2)NC(=O)CC=C[C@@H](C)[C@H](OC)COC(=O)[C@H](COCc2ccccc2)NC(=O)CC=C[C@H]1C`, the composite z-score is -0.711 with Albumin (Bos taurus); -0.0063 in assay [2]; -0.112 in assay [3]; -0.319 in assay [4]; 0.107 in assay [5]; -0.225 in [6]. The composite z-score in the assay with Sam68 (KHDRBS1) was -0.136; in assay [7], 1.1; in assay [8], -0.582; in [9], -0.156; in [10] it was -0.47; in [11], -0.0624. Further, the composite z-score in assay [12] is -0.201; in assay [13], 0.59; in assay [14], 0.622; in the assay with Lefty1 it was 0.886; in [16], -0.915. Also, in assay [1], the composite Z-score was -0.14 (inactive). The z-score was 0.952 in assay [15] and -0.901 (inactive) in [17].
